Assay outcomes: PubChem, National Center for Advancing Translational Sciences (NCATS)
DT40 TDP1 no CPT – qHTS for Inhibitors of human tyrosyl-DNA phosphodiesterase 1 (TDP1): qHTS in cells in absence of CPT; DT40 Tdp1-/- hTDP1 cells, no CPT, ATP luminescence, 48 h; Potency, µM (top dose mostly 46.2 µM), inactives show top-dose activity change, negative = growth inhibition, hits mostly inhibitors; hit rate 15% among 420,000; AID 686978, 2013; note: potency is the fitted concentration of half-maximal effect; % is set by controls: 0 for no effect and ±100 for the full control effect; nearly all actives have a fitted effect of over 55% in size
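Chicken DT40 Tdp1-/- cells complemented with human TDP1, screened without camptothecin (DMSO vehicle only), 400 cells/well. Compounds pin-transferred, cells incubated at 37 °C for at least 48 hr. Growth read as ATP-dependent luminescence (CellTiter-Glo, 30 min at RT).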
HepG2 tox – counter-screen for TGF-b inhibitors: cytotoxicity in HepG2 cells | HepG2 CAGA-GFP viability, ATP luminescence, 18 h | Potency, µM (doses to about 46.1 µM), for inactives: top-dose activity change, negative = cytotoxicity, most hits filed as cytotoxic | hit rate 0.76% among 410,000; note: potency is the fitted concentration of half-maximal effect
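HepG2 CAGA-GFP cells (1000/well, DMEM with 1% FBS) received compound, then TGF-beta at 500 pg/mL final, and were incubated 18 hours at 37 degrees C. Viability was read by CellTiter-Glo luminescence. Media-only wells were set as complete cell-killing and DMSO as no toxicity.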
TGFb inhibitor – inhibitors of TGF-b signaling | Potency, µM (titrated, usually from 46.1 µM), inactives show at the top dose activity, negative = inhibition, hits mostly inhibitors | hit rate 1.2% among 410,000 | HepG2 CAGA-GFP TGF-b/SMAD3 reporter, GFP fluorescence, 18 h; TGF-beta stimulated, 500 pg/mL final; note: potency is the fitted concentration of half-maximal effect; % is set by controls: 0 for no effect and ±100 for the full control effect; nearly all actives have a fitted effect of over 65% in size
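Inhibition was scored as loss of TGF-beta-induced (500 pg/mL final, 18 hours, 37 degrees C) GFP in HEPG2 cells carrying a CAGA-GFP reporter, in DMEM with 1% FBS. Well GFP was summed per cell; Activity was normalised to unstimulated and stimulated DMSO wells, then concentration-response fitting.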
IL1B secr inh – inhibitors of inflammasome signaling (IL-1 beta secretion) | hit rate 4.7% among 360,000 | AID 743279 | activity change, % at 57.5 µM | THP-1 LPS/ATP IL-1B secretion, AlphaLISA, 16 h; stronger effect = lower value; in the data active = activity change below about -50%; inconclusive = mostly about -30% to -49%; note: % is set by controls: 0 for no effect and ±100 for the full control effect
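THP-1 cells pretreated 1 hr with compounds (up to 57.5 uM final), then stimulated with LPS (250 ng/mL final) plus ATP (1.25 mM final); secreted IL-1B measured by AlphaLISA after 16 hr, decreased signal indicating inhibition.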
ASM inhibitor – human S-ASM enzyme inhibition | P17405 | placental ASM, HMU-PC fluorogenic substrate, 60 min | Potency, µM (doses to about 57.5 µM), for the others: top-dose activity change, negative = inhibition, usual class: inhibitors | hit rate 0.006% among 340,000 | AID 504937; note: potency is the fitted concentration of half-maximal effect
Target sequence (P17405 47-631 limits assumed): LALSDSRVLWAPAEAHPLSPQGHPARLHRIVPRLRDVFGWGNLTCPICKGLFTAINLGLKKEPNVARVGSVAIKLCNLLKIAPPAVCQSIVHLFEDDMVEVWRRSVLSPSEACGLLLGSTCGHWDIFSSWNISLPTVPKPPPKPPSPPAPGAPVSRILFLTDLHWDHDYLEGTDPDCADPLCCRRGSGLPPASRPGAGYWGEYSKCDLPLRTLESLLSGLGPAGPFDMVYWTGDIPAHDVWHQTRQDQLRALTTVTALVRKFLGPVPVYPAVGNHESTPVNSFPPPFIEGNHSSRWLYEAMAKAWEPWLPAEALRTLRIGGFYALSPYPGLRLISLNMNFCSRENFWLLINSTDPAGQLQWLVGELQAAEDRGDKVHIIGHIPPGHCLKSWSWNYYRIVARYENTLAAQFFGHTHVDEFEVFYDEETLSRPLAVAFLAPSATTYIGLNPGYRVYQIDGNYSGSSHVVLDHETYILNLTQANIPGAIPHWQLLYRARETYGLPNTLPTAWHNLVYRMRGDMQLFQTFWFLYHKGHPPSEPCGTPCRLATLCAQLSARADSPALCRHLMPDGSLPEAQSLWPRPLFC
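Human placenta-derived ASM enzyme was preincubated with compound for 10 minutes at room temperature, then given fluorogenic substrate HMU-PC0 (9 uM final) for 60 minutes at 37 °C; a pH 10 stop preceded fluorescence reading at Ex 386/Em 447 nm.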
DT40 TDP1 CPT – growth inhibition of DT40 Tdp1-/-;hTDP1 cells with camptothecin (screen for TDP1 inhibitors) | chicken DT40 Tdp1-/-;hTDP1 cells + 20 nM CPT, ATP luminescence, 48 h | Potency, µM (highest dose often 46.2 µM), for the others: top-dose activity change, negative = growth inhibition, usual class: inhibitors | hit rate 12% among 420,000; note: potency is the fitted concentration of half-maximal effect; % is set by controls: 0 for no effect and ±100 for the full control effect; nearly all actives have a fitted effect of over 55% in size
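Cell growth measured by CellTiter-Glo luminescence after a minimum 48 h, 37 C compound exposure with 20 nM CPT in Tdp1-knockout DT40 cells stably expressing hTDP1, seeded 400/well; qHTS titration format.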
Numbers without * were called inactive; ? = inconclusive; · = no result shown. The list is not random: actives were taken first. Their share in the collection is about 19%. Unless noted, calls come from the whole dose curve; as a rule, active = well fitted curve in the direction sought with a large enough effect; inconclusive = small, poorly fitted or top-dose-only effect, or another doubt; inactive = no such curve, though single readings can be large; an effect the other way counts as inactive or inconclusive.

SMILES	DT40 TDP1 no CPT	HepG2 tox	TGFb inhibitor	IL1B secr inh	ASM inhibitor	DT40 TDP1 CPT
COC(=O)c1ccc2c(=O)[nH]c(CCl)nc2c1	15µM*	-8%	-25%	-97*	11%	12µM*
Cc1c(O)ccc(C(=O)CN2CCN(c3ccccc3)CC2)c1O	23µM*	-32%	12%	9	3%	?
Cc1ccc(C)c(Nc2nc(N)c3ccccc3n2)c1	18µM*	-30%	-8%	·	0%	?
O=C(Nc1ccc([N+](=O)[O-])cc1)C(c1ccccc1)c1ccccc1	18µM*	-46%	?	-8	·	18µM*
CSc1ccc(Cn2c(C)c(C(=O)NCc3ccc4c(c3)OCCO4)sc2=O)cc1	?	0%	-4%	-30	·	?
Cc1ccc(Nc2c(-c3ccccn3)nc3cccc(C)n23)cc1	2.1µM*	-36%	?	?	-1%	2.6µM*
COc1cc2c(cc1OC)/C(=C/C(C)=O)OC2	-2%	·	·	19	·	-6%
Cc1ccc(C(=O)/C=C/N(C)C)o1	5%	-9%	-2%	-7	-4%	22%
Cc1ccc2c(c1)-c1nc(-c3ccccc3)cc(-c3ccccc3)c1CO2	?	-17%	-9%	·	·	-29%
Cc1cccc(C)c1NC(=O)c1ccc(-c2cc(F)ccc2F)o1	16µM*	-14%	?	-4	·	18µM*
COc1cccc(C(N)=O)c1OC(=O)Cc1ccccc1F	-27%	-9%	10%	-5	-8%	8%
CSc1ncccc1C(=O)OCC(=O)NC12CC3CC(CC(C3)C1)C2	?	17%	-17%	27	-10%	?
C[C@H](O)CC(=O)O	3%	-6%	-2%	29	5%	-31%
CCCCCC(=O)N1C[C@@H](O)[C@H](n2cc(-c3ccc(F)cc3)nn2)C[C@@H]1c1ccc(Cl)cc1	15µM*	-69%	?	-56*	·	16µM*
CN(C)S(=O)(=O)N1CCC(Oc2cccc(C(=O)NC3CCCCCC3)c2)CC1	15µM*	-30%	-10%	1	2%	18µM*
C[C@H](CO)N1C[C@H](C)[C@@H](CN(C)Cc2cccc(C(F)(F)F)c2)OCc2cnnn2CCCC1=O	?	-21%	-10%	-3	·	?
CNc1nc(NCC2CCCCC2)c2sccc2n1	13µM*	-6%	?	-21	·	13µM*
CCOc1ccc(CC(=O)NCCc2sc(-c3cccc(F)c3)nc2C)cc1	-30%	-25%	?	·	·	?
Cc1nn(C(C)(C)C)c(OC(=O)c2ccco2)c1Sc1ccccc1	?	-42%	14%	-6	0%	-8%
CCOc1ccccc1C(=O)Nc1c(C(=O)Nc2ccc(F)cc2)oc2ccccc12	2.3µM*	8%	?	·	·	4.1µM*
COc1cc(/C=C2\SC(=O)N(CCNC(=O)c3c(C)noc3C)C2=O)cc(OC)c1OC	16µM*	-16%	0%	?	16%	?
CC1Cc2ccccc2N1C(=O)CSc1nccc(=O)[nH]1 (stereo not drawn)	-15%	3%	6%	30	1%	0%
O=C1C2=C(NC(=S)NC2c2ccc(Cl)cc2)NC(c2ccc(Cl)cc2)N1c1ccc(Cl)cc1 (stereo not drawn)	?	-112%	?	-101*	?	?
CCn1c(COc2ccc(OC)cc2)nc2ccccc21	?	-18%	33%	-15	0%	-5%
Cc1oc2ncnc(N3CCOCC3)c2c1C(=O)Nc1ccc(Br)cc1F	-14%	-17%	6%	·	·	9%
SMILES	DT40 TDP1 no CPT	HepG2 tox	TGFb inhibitor	IL1B secr inh	ASM inhibitor	DT40 TDP1 CPT
COc1cc2c(cc1OC)C(c1ccccc1O)NCC2 (stereo not drawn)	-17%	-1%	2%	-7	2%	-6%
COc1cc(=O)n2c(c1C(=O)N(C)Cc1ccsc1)CCN(Cc1c(C)nn(C)c1Cl)CC2	-5%	·	·	·	·	5%
CC(NC(=O)CSC1=NCCS1)c1ccccc1 (stereo not drawn)	-3%	19%	?	-55*	-2%	8%
CCC1(C2CCN(Cc3cc4ccccc4o3)CC2)NC(=O)N(CC2COc3ccccc3O2)C1=O (stereo not drawn)	21µM*	·	·	·	·	?
O=C(O)c1cccc2cccc(-c3c4ccc(=O)c(O)c-4oc4c(O)c(O)ccc34)c12	7.3µM*	-22%	0%	-17	-25%	10µM*
COc1ccccc1CNS(=O)(=O)c1ccc(-c2cc(C)no2)cc1	0.58µM*	-14%	?	51	-1%	0.58µM*
CCCCCOc1ccc(/C=C/C(=O)Nc2sc(C(C)=O)c(C)c2C(=O)OCC)cc1OC	5.8µM*	-9%	-13%	·	·	?
C/C(=C\c1ccccc1)CN1CCN(Cc2ccc(C)o2)C(CCO)C1 (stereo not drawn)	-1%	-5%	1%	-15	5%	-14%
CCCCCC(=O)Nc1cccc(C2=NOC3(C2)C[C@H](C(N)=O)N(C(=O)COc2ccc(Cl)cc2)C3)c1 (stereo partly drawn)	?	-22%	?	?	-16%	?
CC(=O)N1c2ccc(S(=O)(=O)N3CCCC(C(=O)NC4CCCC(C)C4C)C3)cc2CC1C (stereo not drawn)	?	-4%	-5%	-20	0%	?
CC(C)N1CCC1(C)C(=O)Nc1ccccc1OC(F)F (stereo not drawn)	?	4%	-6%	35	·	-21%
C=CCOc1cccc(C(=O)N2CCC(CCC(=O)NC3CC3)CC2)c1	-20%	7%	-13%	-12	4%	-11%
CC(=O)N1CCc2cc(S(=O)(=O)CCC(=O)NCCc3ccc(Cl)cc3)ccc21	?	-11%	-14%	11	0%	?
COc1ccccc1C(=O)N/C(=C\c1cn(S(=O)(=O)N(C)C)c2ccccc12)C(=O)NCCCn1ccnc1	?	-19%	-14%	·	·	?
O=C(c1ccccc1)N1CCc2cc(CNS(=O)(=O)c3ccccc3Cl)ccc21	0.92µM*	-41%	-29%	·	·	1.3µM*
